Laboratory results: ChEMBL document CHEMBL3988442, “University of Dundee, Small-Polar-MMV Screening Library” (2021)

Biological target: T1, Aspartate--tRNA(Asp/Asn) ligase (Mycobacterium tuberculosis (strain ATCC 25618 / H37Rv)) (UniProt P9WFW3)
T1 sequence (whole entry): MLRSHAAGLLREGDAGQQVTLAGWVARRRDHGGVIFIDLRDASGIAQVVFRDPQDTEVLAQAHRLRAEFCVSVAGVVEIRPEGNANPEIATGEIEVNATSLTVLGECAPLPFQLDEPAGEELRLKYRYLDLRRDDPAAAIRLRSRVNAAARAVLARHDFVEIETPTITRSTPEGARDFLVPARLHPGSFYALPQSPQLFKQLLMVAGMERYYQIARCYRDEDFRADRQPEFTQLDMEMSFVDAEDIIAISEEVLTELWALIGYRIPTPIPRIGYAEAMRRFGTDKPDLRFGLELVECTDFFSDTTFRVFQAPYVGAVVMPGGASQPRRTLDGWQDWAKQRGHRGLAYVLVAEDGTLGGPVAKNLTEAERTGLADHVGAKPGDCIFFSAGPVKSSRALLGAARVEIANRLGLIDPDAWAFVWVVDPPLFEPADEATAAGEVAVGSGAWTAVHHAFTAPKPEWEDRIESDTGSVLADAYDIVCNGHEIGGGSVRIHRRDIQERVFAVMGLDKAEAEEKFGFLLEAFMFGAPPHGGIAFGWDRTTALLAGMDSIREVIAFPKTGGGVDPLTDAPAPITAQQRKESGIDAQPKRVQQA
Assay: Assay for Asp RNA synthetase-1 from Mycobacterium tuberculosis
Type: functional
Set-up: scale not given: in the data most compounds retested in dose-response had high values
Details: 30 µM

Q: How did the Percent Effect turn out when Cc1cc(C)nc(CCNC(=O)[C@H]2CNC[C@@H](C(=O)N3CCCC3)C2)n1 was run?
A: -2.14%

Q: With Cc1ccc2cc(C3(O)CCN(C(=O)CN4CCCC4)CC3)ccc2n1 as the compound, how does the Percent Effect read?
A: 1.48%

Q: Cn1c(C(F)(F)F)nn(CCNC(=O)NCc2ccccc2)c1=O was tested. Which Percent Effect did it give?
A: -5.98%

Q: Which Percent Effect does the source give for COc1ccc(C(=O)N2CCCCC2Cn2cccn2)c(F)c1 (stereo not given) here?
A: 3.52%

Q: How did the Percent Effect turn out when Cc1cnn(CC2CCCN2CCc2nc3ccccc3c(=O)[nH]2)c1 (stereo not given) was run?
A: -3.23%

Q: CCN(CC1CCOC1)C(=O)Nc1ccc(N2CCCC2)nc1 (stereo not given) was tested. Which Percent Effect did it give?
A: 0.3%

Q: Which Percent Effect does the source give for CC(C)Oc1ncccc1CNC(=O)N1CCC(C(N)=O)C1 (stereo not given) here?
A: -4.37%

Q: Which Percent Effect does the source give for O=C(Nc1nnc(C2CC2)s1)NC1CCN(Cc2ccccc2)C1 (stereo not given) here?
A: -0.344%

Q: CCc1nc(NCCCn2cccn2)c2c(n1)c(C)nn2C was tested. Which Percent Effect did it give?
A: -0.755%

Q: For Cn1ccc(C(=O)NC2CCC23CCN(Cc2cccnc2)CC3)c1 (stereo not given), which Percent Effect is on record?
A: 0.843%

Q: How did the Percent Effect turn out when Cc1[nH]nc2ncc(C(=O)N3CCN(CC(C)C)CC3)cc12 was run?
A: -2.36%

Q: Cc1cc(N2CCC(N(C)C(=O)c3ccccc3)CC2)nc(C)n1 was tested. Which Percent Effect did it give?
A: -5.32%

Q: Which Percent Effect does the source give for c1ccc(-c2nc(CN3CCOC(Cn4cccn4)C3)no2)cc1 (stereo not given) here?
A: -1.51%

Q: With CC(C(=O)NCCCn1ccnc1)n1cc(Br)cn1 (stereo not given) as the compound, how does the Percent Effect read?
A: 3.33%

Q: How did the Percent Effect turn out when CCN(CC1CCOC1)C(=O)Nc1ccc(-n2cncn2)nc1 (stereo not given) was run?
A: -0.722%

Q: For CCc1n[nH]c(C2CN(C(=O)c3ccsc3)CCO2)n1 (stereo not given), which Percent Effect is on record?
A: -7.75%

Q: Which Percent Effect does the source give for COCCn1c2c(ccc1=O)CC(NS(C)(=O)=O)CC2 (stereo not given) here?
A: 2.72%

Q: How did the Percent Effect turn out when CN(CC(=O)N1CCCN(Cc2cscn2)CC1)c1cnccn1 was run?
A: -1.02%

Q: Which Percent Effect does the source give for COC(=O)C(C)(C)NC(=O)C1CC(=O)N(C2CCCC2)C1 (stereo not given) here?
A: 0.137%

Q: With Cc1nc(CN2CCCC(N(C)Cc3c(C)noc3C)C2)no1 (stereo not given) as the compound, how does the Percent Effect read?
A: -5.45%

Q: With Cc1cc(C2CCCN(C(=O)CN3CCN(C)CC3)C2)n[nH]1 (stereo not given) as the compound, how does the Percent Effect read?
A: -0.728%

Q: For CC(C)c1nc(CN2CCN(CC3CCCO3)CC2)cs1 (stereo not given), which Percent Effect is on record?
A: -0.404%

Q: O=C(c1ccc2c(c1)OCO2)N1CCC[C@]2(C[C@H](OCC3CC3)CO2)C1 was tested. Which Percent Effect did it give?
A: 1.07%

Q: Which Percent Effect does the source give for CN(C)Cc1ccnc(C2CCCN2Cc2cc[nH]n2)n1 (stereo not given) here?
A: -4.42%

Q: N#Cc1ccc(F)c(CN2CCCC2Cn2cnc3ccccc32)c1 (stereo not given) was tested. Which Percent Effect did it give?
A: -0.466%

Q: For CCOc1cc(C)nc(N2CCN(C(=O)c3ccnn3C)CC2)n1, which Percent Effect is on record?
A: -2.8%

Q: Which Percent Effect does the source give for Cc1noc([C@H]2COC[C@H]3CN(C(=O)Cc4ccc(F)cc4)C[C@H]32)n1 here?
A: -3.45%

Q: With Cc1cccc(NC(=O)Cn2ncc(SCC(N)=O)c(Cl)c2=O)c1C as the compound, how does the Percent Effect read?
A: -2.73%

Q: With CC(=O)c1cccc(NC(=O)CN2CCCCC2C2OCCO2)c1 (stereo not given) as the compound, how does the Percent Effect read?
A: 1.76%

Q: With Cn1ncc2c1CCCC2NCc1ccc(Cl)s1 (stereo not given) as the compound, how does the Percent Effect read?
A: -3.2%

Q: For Cn1ccnc1CN1CCCC(Cc2ccccn2)C1 (stereo not given), which Percent Effect is on record?
A: -2.49%

Q: For Cn1cc(CN2CCCN(C(=O)c3cc(Cl)cn3C)CC2)cn1, which Percent Effect is on record?
A: -4.75%

Q: With CN(C)c1cc(CNC(=O)Nc2ccc(F)cc2)ccn1 as the compound, how does the Percent Effect read?
A: 3.3%

Q: With CC(=O)N1CCC(C(=O)c2cc(C)cnc2N)CC1 as the compound, how does the Percent Effect read?
A: 0.75%

Q: Which Percent Effect does the source give for CC(C)CCN1CC2(CCCN(C(=O)c3cscn3)C2)CCC1=O (stereo not given) here?
A: 8.2%

Q: With Cc1cccc(C(=O)N2C[C@@H]3OCCN(c4ncccn4)[C@@H]3C2)n1 as the compound, how does the Percent Effect read?
A: 2.48%

Q: For Cc1cccc(CN2C[C@@H]3COC[C@]3(CNC(=O)N3CCCC3)C2)n1, which Percent Effect is on record?
A: 2.42%

Q: CCN(CC)C(=O)CCNc1cncc(-n2nc(C)cc2C)n1 was tested. Which Percent Effect did it give?
A: 1.51%

Q: O=C(CC1CC1)N1CC[C@H]2[C@@H]1CCC(=O)N2c1cccnc1 was tested. Which Percent Effect did it give?
A: -4.48%

Q: NC(=O)CCOc1nc(-c2ccccc2Cl)no1 was tested. Which Percent Effect did it give?
A: -4.51%
